Screens (PubChem BioAssay)
D2 PAM-1 = HTS Assay for Positive Allosteric Modulators of the Human D2 Dopamine Receptor: Primary Screen for Potentiators. D(2) dopamine receptor (Homo sapiens), P14416. HEK293 T-REx D2, calcium flux, EC20 dopamine potentiation. potentiation, % at 10 µM. 340,000 tested, 0.34% active. AID 485347, 2010;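 active means potentiation over 3 SD above the plate norm, cut at about 30% in these data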; further: 0% is about no effect
Target sequence (P14416 whole entry, looked up): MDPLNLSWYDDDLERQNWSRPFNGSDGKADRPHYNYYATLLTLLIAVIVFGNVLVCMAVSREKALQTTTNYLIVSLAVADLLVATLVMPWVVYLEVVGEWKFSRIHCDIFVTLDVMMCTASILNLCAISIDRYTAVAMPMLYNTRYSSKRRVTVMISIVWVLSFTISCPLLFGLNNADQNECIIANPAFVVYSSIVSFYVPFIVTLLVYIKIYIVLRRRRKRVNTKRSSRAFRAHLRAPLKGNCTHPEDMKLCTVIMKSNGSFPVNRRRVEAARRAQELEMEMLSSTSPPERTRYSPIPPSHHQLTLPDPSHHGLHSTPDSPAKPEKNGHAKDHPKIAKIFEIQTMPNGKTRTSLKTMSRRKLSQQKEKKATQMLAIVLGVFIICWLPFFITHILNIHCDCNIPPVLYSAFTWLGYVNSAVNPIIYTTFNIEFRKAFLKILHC
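Primary screen. Calcium kinetics in induced HEK293 T-REx D2 cells: compound pre-addition 180 s, EC20 dopamine, 180 s more.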
D2 ag-1 = HTS Assay for Allosteric Agonists of the Human D2 Dopamine Receptor: Primary Screen for Agonists; D(2) dopamine receptor (Homo sapiens), P14416; HEK293 T-REx D2 cells, calcium flux agonist mode; activation, % at 2 µM; 340,000 tested, 0.53% active;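 active means activation over 3 SD above normal in the single-dose calcium agonist read, cut at about 30% in these data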; further: 0% is about no effect
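Calcium-flux readout, 1 cycle/sec over 180 s following compound pin transfer, in inducible HEK293 Trex D2 cells (force-coupled); dopamine controls included. Positive calcium responses during this window marked compounds as potential agonists.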
D2 PAM-2 = Beta-Arrestin HTS for Positive Allosteric Modulators of the Human D2 Dopamine Receptor: Potentiators | AID 624464, 2012 | potentiation, % (concentration not given with the values) | DiscoveRx D2 beta-arrestin cells, luminescence, 90 min; 100% = 57 uM dopamine signal | 360,000 tested, 0.23% active | D(2) dopamine receptor (Homo sapiens), P14416; in the data active means potentiation above about 50%; inconclusive means mostly about 30% to 49%
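PathHunter beta-arrestin assay in DiscoveRx D2 cells. Compounds were added with an EC20 of dopamine (50 nM final) for 90 min at 37 deg C. Luminescence was read 1 h after detection reagent, with 57 uM dopamine as the EC100 control.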
D2 antagonist = HTS Assay for Allosteric Antagonists of the Human D2 Dopamine Receptor: Primary Screen for Antagonists | 340,000 tested, 2% active | inhibition, % at 10 µM | HEK293 TREx D2 cells, calcium flux, dopamine EC80 | D(2) dopamine receptor (Homo sapiens), P14416 | AID 485344, 2010; in the data active means inhibition above about 30%; inactive means below that, where a call was filed; further: 0% is about no effect
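Overnight-induced (tetracycline, 30 C) HEK293 T-REx cells carrying force-coupled D2 receive a no-wash calcium dye, then compound, then EC80 dopamine at 180 s; signals are read kinetically throughout.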
D2 ag-2 = Beta-Arrestin HTS for Positive Allosteric Modulators of the Human D2 Dopamine Receptor: Agonists. AID 624465, 2012. 360,000 tested, 0.084% active. D(2) dopamine receptor (Homo sapiens), P14416. DiscoveRx PathHunter D2 beta-arrestin, luminescence, 90 min; 100% = 57 uM dopamine signal. activation, % (concentration not given with the values); in the data active means activation above about 40%; inconclusive means between about 15% and that limit
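DiscoveRx PathHunter D2 beta-arrestin cells (2,100/well) attached overnight, then compound-stimulated 90 min at 37 C in HBSS/10 mM HEPES/0.1% Tween-20 buffer; beta-galactosidase complementation read by luminescence after 1 h at ambient temperature. Dopamine 57 uM final (EC100) as control.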
* hit, by the source's call; ? = inconclusive; nt = no result shown. An excerpt weighted towards active compounds, which were near 2.4% of everything screened.

SMILES	D2 PAM-1	D2 ag-1	D2 PAM-2	D2 antagonist	D2 ag-2
CCCCOc1ccc(Cl)cc1CSc1nnc(CC)n1N	nt	1	9	36*	1
CCCCCN1C(C(=O)c2ccccc2)=C(NC(=O)c2ccc(OC)cc2)c2ccccc2S1(=O)=O	3	0	nt	nt	nt
O=C(Nc1ccsc1C(=O)NC1CCCCC1)c1ccccc1	2	-1	-12	31*	0
O=C1N/C(=N/c2ccccn2)SC1Cc1ccccc1 (stereo not given)	6	1	-7	-1	5
CC(=O)c1nnn(-c2ccc(C)cc2Cl)c1C	-6	nt	nt	nt	nt
C/C(CC1(O)C(=O)N(Cc2ccccc2)c2ccccc21)=N\O (stereo not given)	-10	0	-14	25	-2
CCOc1cc(C(=O)O/N=C(\N)c2ccc([N+](=O)[O-])cc2)cc(OCC)c1OCC	4	0	76*	-4	?
CN(CCC#N)C(=O)Cn1nc(Cc2ccncc2)c2ccccc2c1=O	12	-2	-6	35*	-3
Cc1ccc(N(CC(=O)NCCSc2ccccc2)S(=O)(=O)c2ccc(F)cc2)cc1	-5	3	nt	nt	nt
O=C(CN1CCN(c2ccccn2)CC1)Nc1ccccc1C(=O)Nc1ccccc1	9	1	12	-6	2
Cc1cccc(NC(=S)NCCc2ccccc2)c1C	14	-3	-5	-5	-3
CCCNC(=O)NCCc1c(C)[nH]c2ccccc12	7	0	-4	-1	5
CCC(Cc1ccccc1)NC(=O)CN(C)S(=O)(=O)c1ccc2c(c1)c(=O)n(C)c(=O)n2C (stereo not given)	52*	0	-7	23	-1
Cc1ccccc1C(=O)NC(CC(C)C)C(=O)N1CCN(c2ccccc2)CC1 (stereo not given)	31*	0	-9	-3	0
O=C(Nc1nnc(-c2ccccc2Cl)o1)c1nc2ccccc2s1	-17	39*	-7	8	-3
Cc1[nH]c(=O)[nH]c(=O)c1S(=O)(=O)N1CCCC(C(=O)NCCc2ccc(Cl)cc2)C1 (stereo not given)	-17	0	-15	65*	-1
COC(=O)c1cc(C(=O)c2ccc(Cl)cc2Cl)cn1C	38*	1	10	1	-1
CCC(C)(C)NC(=O)CN(C(=O)CCC(=O)Nc1nccs1)c1ccccc1C	-3	0	-11	39*	-2
CC(C)(C)OC(=O)NC1CC2CCCC(C1)N2Cc1ccccc1 (stereo not given)	-33	1	-43	60*	-4
CC(=O)c1cccc(NC(=O)NCCc2c[nH]c3ccccc23)c1	-6	-1	-10	-6	-1
CC(=O)c1ccccc1OCCCOc1cccc2cccnc12	nt	nt	77*	nt	4
Cc1ccc(-c2c[n+](CC(=O)Nc3c(C)cccc3C)c3n2CCC3)cc1	-13	1	-19	0	-6
O=S(=O)(Nc1ccc(-c2ccc(N3CCCC3)nn2)cc1)c1cc(F)ccc1F	5	0	nt	nt	nt
CCOC(=O)c1c(S(=O)(=O)N2CCCC(C(=O)N(C)Cc3ccccc3)C2)c(C)n(C)c1C (stereo not given)	4	0	nt	nt	nt
COc1ccc(-c2nnc(NC(=O)c3ccccc3C)o2)cc1	-1	-1	-2	51*	-3
SMILES	D2 PAM-1	D2 ag-1	D2 PAM-2	D2 antagonist	D2 ag-2
CCOC(=O)C1=C(C)OC(N)=C(C#N)C1c1cc2c(cc1[N+](=O)[O-])OCO2 (stereo not given)	17	1	-4	-25	1
O=C(NC(NC(=S)Nc1cccc(Cl)c1)C(Cl)(Cl)Cl)OCc1ccccc1 (stereo not given)	5	2	-26	78*	1
C=CCN1C(=O)/C(=C/c2ccc(O)c(OC)c2)S/C1=N/c1nccs1	3	45*	4	-10	10
O=c1cc(C(F)(F)F)[nH]c(=S)n1-c1ccccc1	-2	0	-2	1	1
O=C(COc1ccccc1[N+](=O)[O-])Nc1cc(-c2nc3cc(Cl)ccc3o2)ccc1Cl	-2	0	nt	nt	nt
CC1CC(OCC(O)CN2CCOCC2)CC(C)(C)C1 (stereo not given)	-4	0	1	46*	1
CC(C)OC(=O)c1cc2c(ccn2C)n1CC(=O)N1CCC(Cc2ccccc2)CC1	105*	1	-8	-7	-5
CCCOc1ccc(CSc2nnc(CCC)n2N)cc1	2	0	-1	0	-3
Cc1ccc(NS(=O)(=O)c2c(C)nc3sccn3c2=O)cc1	-2	1	-4	9	-1
CCOC(=O)c1c(C)oc2c1c(CN1CCN(CCO)CC1)c(O)c1ccccc12	7	0	22	-10	6
CC(C)(C)CC(C)(C)NC(=S)NC1CCN(Cc2ccccc2)CC1	-24	1	-44	66*	-4
O=C(Cn1c2[n+](c3ccc(C(F)(F)F)cc31)CCCCC2)c1ccc2c(c1)OCCO2	-23	0	-13	21	-8
CCOc1cccc(CN2CCCC(N3CCN(c4cccc(Cl)c4)CC3)C2)c1O (stereo not given)	-9	8	-21	37*	-2
COc1cc(Cl)c(C)cc1NC(=O)c1cnc2c(-c3cccc(C)c3)c(C)nn2c1C	7	1	nt	nt	nt
Cc1nc2sccn2c(=O)c1S(=O)(=O)N1CCN(c2ccccc2)CC1	-2	0	1	5	-2
Cc1ccccc1NC(=O)Cn1c(=O)oc2cc(Br)ccc21	7	1	nt	nt	nt
O=C(CSc1ccc(-c2ccccc2)nn1)Nc1ccc2c(c1)OCCO2	0	1	-5	32*	-1
Cc1ccc(S(=O)(=O)N(C)C)cc1NC(=S)NC(C)CCCC(C)C (stereo not given)	-23	0	-41	75*	4
COc1cc(NC(=O)CCN2CCN(c3ccccc3)CC2)cc(OC)c1	-31	nt	nt	nt	nt
COCCn1nnnc1C(c1ccccc1OC)N1CCN(c2ccccc2F)CC1 (stereo not given)	-2	2	4	2	0
COc1ccc(-c2noc(-c3ccccc3C(=O)NCc3ccco3)n2)cc1	-4	0	-20	4	-8
